# Assay outcomes: PubChem, National Center for Advancing Translational Sciences (NCATS)
# This is a sample that favours compounds with a hit; in the whole collection about 13% have one here.
# 4MU fluor: qHTS Assay for Spectroscopic Profiling in 4-MU Spectral Region. 11% of 59,000 active. compound autofluorescence, 340/450 nm, 4-MU equivalents; hits give high values. AID 589, 2007. max dye-equivalent concentration, M; in the data active = max dye-equivalent concentration above about 10 nM; inconclusive = mostly about 1.1 nM to 9.6 nM
#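 Intrinsic fluorescence at 340/450 nm (ex/em) was read after 15 min at room temperature in pH 8.0, 100 mM Tris. Each compound concentration expressed as 4-MU-equivalent concentration from a six-point 4-MU standard series on each plate.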
# HADH2 inh: qHTS Assay for Inhibitors of HADH2 (Hydroxyacyl-Coenzyme A Dehydrogenase, Type II). recombinant HADH2, NADH fluorescence, beta-hydroxybutyryl-CoA. Potency, µM (highest dose often 57.1 µM), for the others: top-dose activity change, negative = inhibition, usual class: inhibitors. 3.4% of 73,000 active. AID 886, 2007; also: potency is read from the fitted curve at half-maximal effect; % is scaled to controls: 0 for no effect and ±100 for the full control effect; nearly all actives have a fitted effect of over 60% in size
# Target sequence (Q99714 whole entry, looked up, one chain of several): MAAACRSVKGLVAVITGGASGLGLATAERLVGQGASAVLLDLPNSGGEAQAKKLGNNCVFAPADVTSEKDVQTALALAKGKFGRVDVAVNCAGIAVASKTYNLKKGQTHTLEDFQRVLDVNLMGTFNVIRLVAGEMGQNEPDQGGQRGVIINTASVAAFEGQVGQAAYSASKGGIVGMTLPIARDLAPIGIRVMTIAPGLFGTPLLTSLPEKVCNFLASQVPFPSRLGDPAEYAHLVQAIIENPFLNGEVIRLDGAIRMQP
#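 20 nM HADH2 + cpd, 15 min RT; add 1 mM NAD+/90 uM beta-hydroxybutyryl-CoA; kinetic fluorescence 360/450 nm, 4 min. Tris-HCl pH 9.0, 0.01% Tween-20.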
# AID923: qHTS Assay for Allosteric/Competitive Inhibitors of Caspase-1: Spectroscopic Profiling in AFC Spectral Region; compound fluorescence, AFC spectral region (405/520 nm); Potency, µM (highest dose often 57.5 µM), inactives show top-dose fluorescence increase, actives largely listed as activators; 1.1% of 75,000 active; also: potency is read from the fitted curve at half-maximal effect; 0% is about no effect
#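 Baseline compound fluorescence (AFC region, 405 nm ex/520 nm em) taken from the intercept of kinetic reads with 50 nM caspase-1 and 5 uM Ac-WEHD-AFC; normalized to an on-plate AFC standard curve; compounds titrated up to 57 uM.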
# HSD17B inh: qHTS Assay for Inhibitors of HSD17B4, hydroxysteroid (17-beta) dehydrogenase 4; 3-hydroxyacyl-CoA dehydrogenase type-2 (Homo sapiens), Q99714; recombinant HSD17B10, NADH fluorescence kinetic; Potency, µM (series often up to 57.1 µM), inactives show at the highest dose activity change, negative = inhibition, hits mostly inhibitors; 7.6% of 75,000 active; AID 893, 2007;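 also: the protocol describes HADH2 (HSD17B10) and not the HSD17B4 of the title; potency is read from the fitted curve at half-maximal effect; % is scaled to controls: 0 for no effect and ±100 for the full control effect; nearly all actives have a fitted effect of over 70% in size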
#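 His-tagged E. coli-expressed HADH2 at 20 nM in 100 mM Tris-HCl pH 9.0 with 0.01 % Tween-20, preincubated 15 min with compound at room temperature. Reaction with 1 mM NAD+ and 90 uM beta-hydroxybutyryl coenzyme A; NADH fluorescence (360/450 nm) read kinetically over 4 min, last minus first point.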
# A350 fluor: qHTS Assay for Spectroscopic Profiling in A350 Spectral Region. Compound autofluorescence, 340/450 nm, Alexa 350 dye-equivalents; hits give high values. max dye-equivalent concentration, M. 11% of 59,000 active; in the data active = max dye-equivalent concentration above about 10 nM; inconclusive = mostly about 1.1 nM to 9.6 nM
# * marks the source's active call; other numbers are inactive results; i = inactive; ? = inconclusive; nt = not tested or not shown; ! = not active in a repeat; [ ] = remark or other dose. Unless noted, calls follow the shape of the dose curve; as a rule, active = well fitted curve in the direction sought with a large enough effect; inconclusive = small, poorly fitted or top-dose-only effect, or another doubt; inactive = no such curve, though single readings can be large; an effect the other way counts as inactive or inconclusive.
SMILES,4MU fluor,HADH2 inh,AID923,HSD17B inh,A350 fluor
CC1=C(/C=C/C(C)=C/C=C/C(C)=C/C=C/C=C(C)/C=C/C=C(C)/C=C/C2=C(C)C(=O)C(O)CC2(C)C)C(C)(C)CC(O)C1=O (configuration not stated),nt,nt,2%,-13%,nt
Cc1cc(C)nc(-n2nc(C)c3c(C(F)F)cc(C)nc32)n1,2.6e-08M*,-7%,1%,-11%,5e-08M*
COc1ccc(OCCOCC(O)CN2CCOCC2)cc1 (configuration not stated),1.6e-08M*,-5%,0%,-2%,1.5e-08M*
CCOC(=O)c1ccc(Nc2cc(C)nc(-c3ccccc3O)n2)cc1,nt,?,6%,?,nt
CCOC(=O)C1=C(c2ccccc2)NC(SCC(=O)Nc2cccc(C)c2)=C(C#N)C1c1ccco1 (configuration not stated),3.1e-08M*,-9%,6%,?,2.7e-08M*
CCn1c(SCC(=O)Nc2ccc(NC(=O)c3ccco3)c(OC)c2)nc2ccccc2c1=O,2.4e-07M*,376%,0%,0.79µM*,2.5e-07M*
Fc1ccc(-c2cc(C(F)(F)F)nc(-n3cncn3)n2)cc1,i,-16%,0%,?,i
CC1(C)CC(=O)c2sc(NC(=O)CN3CCOCC3)nc2C1,2.5e-08M*,-13%,2%,-24%,2.2e-08M*
Nc1nc2c(c(=O)[nH]1)CN(c1ccc(S(N)(=O)=O)cc1)CN2,i,4%[11.4 µM],-1%[11.5 µM],1%[11.4 µM],i
N[C@@H](CSCc1ccccc1)C(=O)O,i,6%[11.4 µM],-1%[11.5 µM],6%[11.4 µM],i
CCOC(=O)CSC1=C(C#N)C(c2ccco2)C(C(=O)Nc2cccc(C(F)(F)F)c2)=C(C)N1 (configuration not stated),2.3e-08M*,?,3%,107%,1.6e-08M*
O=C(c1ccc(Cl)cc1)c1ccc(OCC(O)CN2CCOCC2)cc1 (configuration not stated),i,8%,-3%,1%,i
C[C@H](O)C(=O)Nc1c(I)c(C(=O)NC(CO)CO)c(I)c(C(=O)NC(CO)CO)c1I,?,6%[25.6 µM],-3%[25.7 µM],-7%[25.6 µM],?
CCCCCc1c(O)c2ccccc2[nH]c1=O,i,?,0%,32µM*,i
NCCSCCc1ccccc1,i,10%[11.4 µM],3%[11.5 µM],1%[11.4 µM],i
CCCCn1c(SCC(=O)Nc2cc(NC(=O)c3ccco3)ccc2C)nc2ccccc2c1=O,i,17%,-2%,25µM*,i
CS(=O)(=O)c1nc(-c2ccco2)cc(C(F)(F)F)n1,1.3e-08M*,10µM*,-1%,32µM*,1.4e-08M*
Clc1ccc(-n2nnnc2Sc2ncnc3sccc23)cc1,i,16µM*,-1%,-23%,i
CCCn1c(C)nc2c(N3CCC(N4CCN(C)CC4)CC3)nc(C)nc21,nt,7%,2%,10%,nt
COC(=O)c1[nH]c2cccc(OC)c2c1NC(=O)CN1CCOCC1,1.4e-08M*,-24%,3%,32µM*,1.8e-08M*
CC(C)C12CC[C@@]3(CC[C@H]4[C@@](C)(CCC[C@]4(C)C(=O)O)[C@@H]3C1)[C@@H](CN)C2,i,22%[11.4 µM],-4%[11.5 µM],-4%[11.4 µM],i
Cc1ccc(NC(=O)CSC2=C(C#N)C(c3ccco3)C3=C(CC(C)(C)CC3=O)N2)cc1 (configuration not stated),1e-08M*,-29%,0%,2%,?
CC(=O)N[C@@H](Cc1c[nH]c2ccccc12)C(=O)OCc1cc(C(F)(F)F)cc(C(F)(F)F)c1,i,-6%,-4%,-20%,i
CN1CCc2nc(N)nc(-c3nc(N)nc4c3CN(C)CC4)c2C1,1.3e-07M*,3%[11.4 µM],-2%[11.5 µM],2%[11.4 µM],1.2e-07M*
COc1ccc(OC)c(Nc2ncnc3c2cnn3-c2cccc(C)c2)c1,5.9e-08M*,32µM*,0%,-11%,6.4e-08M*
SMILES,4MU fluor,HADH2 inh,AID923,HSD17B inh,A350 fluor
CC(=O)SC1CC2=CC(=O)CC[C@@]2(C)C2CC[C@@]3(C)[C@@H](CC[C@@]34CCC(=O)O4)C12 (some centres not stated),nt,nt,-1%,6%,nt
O=c1c(-c2cccc(Cl)c2)nc2cncnc2n1Cc1ccccc1,i,-9%,5%,-14%,i
CCOC(=O)C1CCN(C(=O)c2cc(S(=O)(=O)N3CCOCC3)c(Cl)cc2Cl)CC1,i,8%,1%,12%,?
Cc1cc(N2CCOCC2)nc2ccc(NC(=O)CCC(=O)N3CCCCC3)cc12,1.6e-06M*,13µM*,-1%,16µM*,1.5e-06M*
c1ccc(CCNc2ncnc3c2cnn3-c2ccccc2)cc1,i,4%,0%,-3%,i
CCCCCCNC(=O)c1c(O)c2cccc3c2n(c1=O)CCC3,?,-7%,0%,-20%,?
S=C(NC1CCCCC1)N1CCC([C@H]2C=NC=N2)CC1,i,2%[25.6 µM],1%[25.7 µM],4%[25.6 µM],i
O=C(O)C(Cc1ccccc1)Cc1ccccc1,i,6%[11.4 µM],-1%[11.5 µM],7%[11.4 µM],i
CCCCCOC(=O)Cc1c(O)c2ccccc2[nH]c1=O,i,0%,2%,32µM*,i
O=C(NCCc1ccccc1)c1c(O)c2cccc3c2n(c1=O)CC3,1.2e-08M*,16%,0%,-10%,?
CC(C)c1ccc(Cn2ccc3c4c(N)nc(NC5CC5)nc4ccc32)cc1,nt,9%,-4%,?,nt
COc1ccc(COC(=O)N/N=C2/C[C@@H](O)[C@@H](O)[C@@H]3[C@@H]4C(=O)N(C[C@@H]5CCCO5)C(=O)[C@H]4CC[C@H]23)cc1,nt,-13%[11.4 µM],3%[11.5 µM],1%[11.4 µM],nt
CN1CCN(C(=O)c2ccc3c(=O)n(Cc4ccc(Cl)cc4)c(=S)[nH]c3c2)CC1,1.1e-07M*,-3%,-1%,?,1.4e-07M*
c1ccc(CNc2cc(-c3ccoc3)ncn2)cc1,i,-2%,4%,?,i
COC(=O)c1[nH]c2ccccc2c1NC(=O)CN1CCCCCC1,i,13%,1%,-7%,i
CCCn1c(NC(=O)c2ccc(Cl)c(S(=O)(=O)N3CCCC3)c2)nc2ccccc21,6.5e-08M*,25µM*,3%,32µM*,6.1e-08M*
COc1cccc(Nc2ncc3ncc(=O)n(CCc4ccccc4)c3n2)c1,i,13%,11%,0%,i
CCOC(=O)N1CC=C2C(C#N)=C(N)C(C#N)(C#N)[C@H](c3ccccc3OCC)[C@H]2C1,4.2e-08M*,4%,6%,72%,6.4e-08M*
